Assay outcomes from PubChem.
MCF10A rerep: inducers of DNA re-replication in MCF 10A breast cells | MCF 10A DNA re-replication, Hoechst nuclear intensity, 48 h | Potency, µM (highest dose often 46.1 µM), inactives show top-dose activity, positive = re-replication, usual class: activators | 2.9% of 350,000 active; further: % of control where 0% means no effect; nearly all actives have a fitted effect of over 50% in size
KB-V1 MDR tox: KB-V1 MDR subline cytotoxicity | KB-V1 MDR cells viability, CellTiter-Glo, 72 h | Potency, µM (titrated, usually from 46.1 µM), most hits filed as cytotoxic | AID 1347076 | 3.4% of 400,000 active; further: on the % scale 0 is the no-effect control and ±100 the full control effect; nearly all actives have a fitted effect of over 60% in size
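Drug-selected KB-V1 cells, grown in DMEM lacking phenol red with 10% FBS, receive compound titrations; after three days at 37 degrees C, surviving cell ATP is quantified by CellTiter-Glo luminescence and responses normalized and curve-fitted.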
SW480 rerep: inducers of DNA re-replication in SW480 colon cancer cells; Potency, µM (doses to about 46.1 µM), for inactives: at the top dose re-replication activation, hits mostly activators; SW480 DNA re-replication, Hoechst DNA content imaging, 48 h; AID 624297; 1.8% of 340,000 active; further: % of control where 0% means no effect; nearly all actives have a fitted effect of over 55% in size
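First, 250 cells per well were seeded. Next, compound or vehicle (23 nL) was pinned in, plates sat 48 hr at 37 C. Finally Hoechst was added for 40 min before fluorescence scanning.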
KB-3-1 cytotox: KB-3-1 parental cell cytotoxicity | KB-3-1 viability, CellTiter-Glo ATP luminescence, 72 h | Potency, µM (doses to about 46.1 µM), most hits filed as cytotoxic | 1.4% of 400,000 active; further: on the % scale 0 is the no-effect control and ±100 the full control effect; nearly all actives have a fitted effect of over 60% in size
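Viability of parental KB-3-1 cells, measured by CellTiter-Glo luminescence, followed a 72 h incubation at 37 °C with pinned compounds in phenol-red-free DMEM containing 10% FBS.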
ELG1 repair inh: inhibitors of ELG1-dependent DNA repair in HEK293T cells. HEK293T ELG1-luciferase reporter, luminescence, 16 h; DNA damage induced by 5-fluorouridine. AID 504467. 2.3% of 330,000 active. Potency, µM (top dose mostly 46.1 µM), inactives show top-dose activity change, negative = inhibition, most hits filed as inhibitors; further: on the % scale 0 is the no-effect control and ±100 the full control effect; nearly all actives have a fitted effect of over 55% in size
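In this reporter screen, reduction of luminescence relative to DMSO vehicle indicated activity. Compounds and 5-fluorouridine were added together to 2,000 cells per well, incubated for 16 hr at 37 °C, then developed with ONE-Glo.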
* marks the source's active call; other numbers are inactive results; i = inactive; ? = inconclusive; . = no result shown; [ ] = another dose, or the depositor's remark. An excerpt weighted towards active compounds, which were near 8.1% of everything screened. The call rests on the fitted dose curve; in most records, active means well fitted curve in the direction sought with a large enough effect; inconclusive means small, poorly fitted or top-dose-only effect, or another doubt; inactive means no such curve, though single readings can be large; an effect the other way counts as inactive or inconclusive. Potency means the concentration at half of the fitted maximal effect.

SMILES	MCF10A rerep	KB-V1 MDR tox	SW480 rerep	KB-3-1 cytotox	ELG1 repair inh
COCCNc1nc(NCCOc2ccccc2)c2sc(-c3ccccc3)cc2n1	.	?	.	i	.
C=CCn1c(SCC(=O)c2[nH]c(C)c(C(=O)OCC)c2C)nc2scc(-c3ccc(OC)c(OC)c3)c2c1=O	3.3µM*	?	13µM*	i	-11%
CCOC(=O)C(=Cc1ccc(-n2cncn2)cc1)C(=O)OCC	4.6µM*	i	16µM*	?	18µM*
CN(c1cccc(NC(=O)CN(c2ccc(Cl)c(Cl)c2)S(=O)(=O)c2ccccc2)c1)S(C)(=O)=O	24%	?	.	i	16µM*
CCC(=O)NC(C)c1cc(Cl)c2cccnc2c1O (stereo not drawn)	?	i	?	8.2µM*	?
CC[C@]1(c2ccccc2OC)ON(c2ccccc2C(F)(F)F)C1=O	?	?	?	23µM*	?
CCN1CCN(CCCNC(=O)c2ccc(CS(=O)c3ccc(Br)cc3)o2)CC1 (stereo not drawn)	0%	i	14%	i	9%
COc1ccccc1[C@]1(C)ON(c2ccccc2C(F)(F)F)C1=O	14%	?	9%	i	21µM*
O=C(C#Cc1ccccc1)Nc1cccc(F)c1	?	?	?	23µM*	?
CCN(CCNC(=O)c1ccc(CSc2nc3ccncc3[nH]2)cc1)c1ccccc1	?	i	-7%	i	?
Cc1ccc(CNC(=O)CCS(=O)(=O)c2ccc3c(c2)CC(C)N3C(=O)C2CC2)cc1 (stereo not drawn)	10µM*	i	?	21µM*	-4%
COc1cc(C(=O)Nc2nc(-c3ccc(C)cc3)cs2)ccc1OCC(=O)N1CCOCC1	21%	i	-88%	i	21µM*
COc1cccc2c3cccc(OC)c3c3[nH]cnc3c12	21µM*	?	?	?	.
CS(=O)(=O)N(CC(=O)Nc1ccccc1-c1ccccc1)c1cccc(F)c1	0.65µM*	i	-11%	i	11%
CCN(CC)S(=O)(=O)c1cc(NC(=O)C(C)N(C)CC(=O)Nc2c(C)cccc2C)ccc1C (stereo not drawn)	24%	5.2µM*	28%	?	21µM*
Cc1cccc(-n2c(C)nc3cc(C(=O)NCc4ccc5c(c4)OCO5)ccc32)c1	-68%	16µM*	?	i	?
C=C(C)c1cccc(C(C)(C)NC(=O)Nc2ccccc2OCC)c1	?	i	0%	i	-1%
CS(=O)(=O)c1ccc(C(=O)NCCN2C(=O)S/C(=C\c3cccnc3)C2=O)cc1[N+](=O)[O-]	13µM*	i	2.1µM*	?	?
Cc1cc(NC(=O)c2ccc(Cl)cc2Cl)n(-c2ccccc2)n1	-4%	i	-39%	i	1%
COc1cccc(NC(=O)C(C)SCc2ccccc2)c1 (stereo not drawn)	-12%	?	2%[1.84 µM]	i	?
COc1ccc(NC(=O)c2cc3ccccc3o2)cc1OC	-2%	i	-18%	i	?
C/C(=N\Nc1cc(N2CCOCC2)nc(C)n1)c1cccc([N+](=O)[O-])c1	-14%	?	-69%	?	15µM*
CCOC(=O)Nc1ccc2c3c(cccc13)-c1ccccc1-2	?	?	6.5µM*	?	.
CN(CC(=O)O)c1ccc(/C=C2\C=Cc3ccccc32)cc1	.	i	.	i	.
O=S(=O)(c1ccc(N2CC=C(c3ccccc3)CC2)nc1)N1CCCC1	23µM*	8.2µM*	?	?	?
SMILES	MCF10A rerep	KB-V1 MDR tox	SW480 rerep	KB-3-1 cytotox	ELG1 repair inh
CC(CC(=O)Nc1ccc(S(=O)(=O)N2CCOCC2)cc1)c1ccccc1 (stereo not drawn)	9%	i	-2%	i	2%
CCn1c(C)cc(C(=O)CSc2nnnn2C2CCCC2)c1C	?	9.2µM*	1%	i	?
CC1=C(C(=O)Nc2ccccc2)C(c2coc3ccccc3c2=O)C2=C(CCCC2=O)N1 (stereo not drawn)	5%	i	1%	i	3%
N#Cc1ccccc1Cn1cc(/C=N/Nc2ccc([N+](=O)[O-])cn2)c2ccccc21	12%	?	8%	i	6.5µM*
CCC1=NN(C(=O)c2ccccc2Br)C(O)(c2ccc(Br)cc2)C1 (stereo not drawn)	12%	i	12%	i	-23%
COc1cccc2cc(-c3nnc(Nc4c(F)cccc4F)s3)c(=O)oc12	.	i	.	i	.
O=C(CNC(=O)c1ccc(Br)cc1)OC1CCOC1=O (stereo not drawn)	.	i	.	i	.
